Experimental findings from PubChem BioAssay (Tox21) are described below.

A number with no mark means an inactive call. Results filed as inconclusive are left out. Calls of active or inactive are those of the source. Calls come from the whole dose curve.
% is set by controls: 0 for no effect and ±100 for the full control effect.

The target in one experiment is Acetylcholinesterase (Homo sapiens) (UniProt P22303). Description: Acetylcholinesterase (AChE) small molecule antagonists: colormetric cell-based qHTS assay (AID 1347395). Note: nearly all actives have a fitted effect of over 30% in size. The settings on record: SH-SY5Y cells AChE activity, colorimetric (Ellman); series mostly up to 115 µM; activity, negative = inhibition: at the top concentration. In a few lines: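 Homogeneous whole-cell format. SH-SY5Y cells seeded overnight, dosed with compound (30 min, 37 C, 5% CO2), then given DTNB/acetylthiocholine cocktail for 90 min at 37 C; colorimetric signal.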
Acetylcholinesterase (Homo sapiens), sequence (P22303 whole entry, looked up): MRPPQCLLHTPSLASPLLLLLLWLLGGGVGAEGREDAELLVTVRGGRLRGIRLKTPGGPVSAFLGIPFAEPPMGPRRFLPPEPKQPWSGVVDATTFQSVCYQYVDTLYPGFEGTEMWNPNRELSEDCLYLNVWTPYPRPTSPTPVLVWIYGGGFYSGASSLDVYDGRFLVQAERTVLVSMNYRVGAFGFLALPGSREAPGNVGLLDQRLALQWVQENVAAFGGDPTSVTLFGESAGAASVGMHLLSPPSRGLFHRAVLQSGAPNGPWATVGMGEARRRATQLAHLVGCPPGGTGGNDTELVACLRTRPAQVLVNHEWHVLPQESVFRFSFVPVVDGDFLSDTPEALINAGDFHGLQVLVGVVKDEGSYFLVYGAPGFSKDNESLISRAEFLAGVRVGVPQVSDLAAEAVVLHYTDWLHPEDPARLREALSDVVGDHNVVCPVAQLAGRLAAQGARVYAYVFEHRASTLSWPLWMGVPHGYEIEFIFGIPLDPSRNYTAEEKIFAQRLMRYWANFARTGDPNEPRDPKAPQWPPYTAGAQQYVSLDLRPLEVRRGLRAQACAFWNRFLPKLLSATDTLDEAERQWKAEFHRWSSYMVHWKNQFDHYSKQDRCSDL
For the compound `N#Cc1ccc(C2CCCc3cncn32)cc1` (stereo not drawn), the “activity, negative = inhibition” value was -1.44% [at 52.9 µM].
With `Cc1onc(-c2ccccc2)c1-c1ccc(S(N)(=O)=O)cc1`, the “activity, negative = inhibition” value is -0.352% [at 52.9 µM].
Take `CCOCN(C(=O)CS(=O)(=O)O)c1c(C)cccc1CC`: the “activity, negative = inhibition” value is 2.23%.
For the compound `CNCC(O)c1ccc(O)c(O)c1` (stereo not drawn), the outcome was inactive.
For the compound `CCN(CC)c1ccc(C=O)cc1`, the “activity, negative = inhibition” value is -0.0485%.
For the compound `CCCN(CCC)C(=O)C(CCC(=O)O)NC(=O)c1ccccc1` (stereo not drawn), the “activity, negative = inhibition” value was -1.67% [at 52.9 µM].
On the same count and under the same terms, the result for `N#CCCCC(C#N)CCC#N` (stereo not drawn) reads 1.21%; that for `CCCCCCCCCCCCCCCC/C=C/C1CC(=O)OC1=O` (stereo not drawn), -1.19% [at 52.9 µM].
Consider `CC1(C)OC(=O)Nc2ccc(Br)cc21`, for which the “activity, negative = inhibition” value is 2.15% [at 52.9 µM].
Regarding `COC(=O)[C@@H]1[C@H]2C[C@H]3c4[nH]c5ccccc5c4CCN3C[C@@H]2CC[C@@H]1O`, the “activity, negative = inhibition” value was 0.382% [at 52.9 µM].
Take `N#CCc1cccc(C(F)(F)F)c1`: the “activity, negative = inhibition” value is 3.23%.
As for `CC(C)(C)C1CCC(=O)CC1`, the “activity, negative = inhibition” value was 2.86%.
On to `CCCCOC(=O)CCCCCCCC(=O)OCCCC`, for which the “activity, negative = inhibition” value was 0.105%.
Still for that read-out and setting: next, `Cc1ccccc1N=Nc1ccc(N=Nc2c(O)ccc3ccccc23)c(C)c1`: 3.77% [at 52.9 µM].
As to `Clc1cc(Cl)cc(Cl)c1`, the “activity, negative = inhibition” value was 5.92%.
Still for that read-out and setting: the result for `CCC(C)CCCC(C)(C)O` (stereo not drawn) reads 0.558%.
The same measure, in the same setting: the result for `O=C(O)[C@H](O)c1ccccc1` reads 4.71% [at 52.9 µM]; that for `OCC(O)c1ccccc1` (stereo not drawn), 2.41%.
Same read-out and setting: next, `CC(CC(=O)Cl)CC(C)(C)C` (stereo not drawn): 1.55%; `CC(C)SCc1ccco1`: 0.0725% [at 52.9 µM]; `OCCC(F)(F)C(F)(F)C(F)(F)C(F)(F)C(F)(F)C(F)(F)F`: 1.49%.
Regarding `CC1CC(=O)CC(C)(C)C1` (stereo not drawn), the “activity, negative = inhibition” value was -0.316%.
In the case of `CCCCCc1ccc(O)cc1`, the “activity, negative = inhibition” value was 0.0969%.
As for `CC(=O)N(CC(=O)N(C)C)c1ccccc1`, the “activity, negative = inhibition” value is 26.3% [at 52.9 µM].
Take `COc1ccnc(CS(=O)c2nc3ccc(OC(F)F)cc3[nH]2)c1OC` (stereo not drawn): the “activity, negative = inhibition” value is -4.57% [at 52.9 µM].
Same read-out and setting: next, `O=CC=C(c1ccccc1)c1ccccc1`: -1.27%; `CCO[Si](CCC1CCC2OC2C1)(OCC)OCC` (stereo not drawn): 0.931%; `COCCc1ccccn1`: -0.63% [at 52.9 µM].
The same measure, in the same setting: next, `NCc1ccccc1`: 3.44%; `CCCCCCCCCC#N`: 0.409%.
For the compound `O=C(CCS)OCC(COC(=O)CCS)(COC(=O)CCS)COC(=O)CCS`, the “activity, negative = inhibition” value was -2%.
As to `O=[N+]([O-])c1ccc2[nH]ncc2c1`, the “activity, negative = inhibition” value was -5.25%.
For the compound `CN1[C@@H]2CC[C@H]1CC(NC(=O)n1c(=O)[nH]c3ccccc31)C2` (stereo partly drawn), the “activity, negative = inhibition” value is 0% [at 52.9 µM].
On the same count and under the same terms, next, `O=C1OC(OC(=O)c2cccnc2Nc2cccc(C(F)(F)F)c2)c2ccccc21` (stereo not drawn): 3.37% [at 52.9 µM]; `OC[C@@H](O)[C@@H](O)CO`: -0.75%; `Cc1ccc(Nc2ccc(O)c3c2C(=O)c2ccccc2C3=O)cc1`: 0%.
On the same count and under the same terms, next, `c1ccc(-c2nn[nH]n2)cc1`: 3.26%.
Consider `Cc1ccc(N)nc1`, for which the “activity, negative = inhibition” value was -5.63%.
The same measure, in the same setting: the result for `O=C(CCCCCCC(=O)Nc1ccccc1)NO` reads 2.64% [at 52.9 µM].

A further experiment shares this target. Description: Acetylcholinesterase (AChE) small molecule antagonists: enzyme-based qHTS assay (AID 1347397). Note: nearly all actives have a fitted effect of over 55% in size. The settings on record: Potency: AChE enzyme activity inhibition; outcome: AChE enzyme activity inhibition; series mostly up to 115 µM; activity change, negative = inhibition: at the top concentration. The essentials: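 In this quantitative HTS, compounds from the Tox21 10K collection were preincubated 30 min at ambient temperature with recombinant human AChE dispensed at 50 mU/mL. Hydrolysis of acetylthiocholine was then followed for 10 min by DTNB colour development.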
(In general: Quantitative high-throughput screening tests each substance at several concentrations.)
Consider `N#Cc1ccc(C2CCCc3cncn32)cc1` (stereo not drawn), for which the “activity change, negative = inhibition” value was 0.619% [at 53 µM].
Consider `Cc1onc(-c2ccccc2)c1-c1ccc(S(N)(=O)=O)cc1`, for which the “activity change, negative = inhibition” value was -0.693% [at 53 µM].
Regarding `CCOCN(C(=O)CS(=O)(=O)O)c1c(C)cccc1CC`, the “activity change, negative = inhibition” value is -0.268%.
Turning to `CNCC(O)c1ccc(O)c(O)c1` (stereo not drawn), the call was inactive.
Turning to `CCN(CC)c1ccc(C=O)cc1`, the “activity change, negative = inhibition” value is 1.75%.
As for `CCCN(CCC)C(=O)C(CCC(=O)O)NC(=O)c1ccccc1` (stereo not drawn), the “activity change, negative = inhibition” value was 1.96% [at 53 µM].
For the compound `N#CCCCC(C#N)CCC#N` (stereo not drawn), the “activity change, negative = inhibition” value was -0.646%.
In the case of `CCCCCCCCCCCCCCCC/C=C/C1CC(=O)OC1=O` (stereo not drawn), the “activity change, negative = inhibition” value is -8.13% [at 53 µM].
For the compound `CC1(C)OC(=O)Nc2ccc(Br)cc21`, the “activity change, negative = inhibition” value was 0.904% [at 53 µM].
Same read-out and setting: next, `COC(=O)[C@@H]1[C@H]2C[C@H]3c4[nH]c5ccccc5c4CCN3C[C@@H]2CC[C@@H]1O`: 0.559% [at 53 µM]; `N#CCc1cccc(C(F)(F)F)c1`: 1.38%; `CC(C)(C)C1CCC(=O)CC1`: 4%.
As to `CCCCOC(=O)CCCCCCCC(=O)OCCCC`, the “activity change, negative = inhibition” value is 3.84%.
On the same count and under the same terms, the result for `Cc1ccccc1N=Nc1ccc(N=Nc2c(O)ccc3ccccc23)c(C)c1` reads 0.135% [at 53 µM].
Still for that read-out and setting: next, `Clc1cc(Cl)cc(Cl)c1`: -1.78%.
For `CCC(C)CCCC(C)(C)O` (stereo not drawn), the “activity change, negative = inhibition” value was 1.45%.
As to `O=C(O)[C@H](O)c1ccccc1`, the “activity change, negative = inhibition” value is 0.371% [at 53 µM].
On the same count and under the same terms, next, `OCC(O)c1ccccc1` (stereo not drawn): -0.713%; `CC(CC(=O)Cl)CC(C)(C)C` (stereo not drawn): 0.799%; `CC(C)SCc1ccco1`: -0.752% [at 53 µM].
`OCCC(F)(F)C(F)(F)C(F)(F)C(F)(F)C(F)(F)C(F)(F)F`: the “activity change, negative = inhibition” value was -0.264%.
Take `CC1CC(=O)CC(C)(C)C1` (stereo not drawn): the “activity change, negative = inhibition” value was -1.27%.
In the case of `CCCCCc1ccc(O)cc1`, the “activity change, negative = inhibition” value is -4.5%.
As to `CC(=O)N(CC(=O)N(C)C)c1ccccc1`, the “activity change, negative = inhibition” value was -4.61% [at 53 µM].
In the case of `COc1ccnc(CS(=O)c2nc3ccc(OC(F)F)cc3[nH]2)c1OC` (stereo not drawn), the “activity change, negative = inhibition” value was 1.09% [at 53 µM].
Turning to `O=CC=C(c1ccccc1)c1ccccc1`, the “activity change, negative = inhibition” value is 0%.
Same read-out and setting: next, `CCO[Si](CCC1CCC2OC2C1)(OCC)OCC` (stereo not drawn): 0.92%.
Turning to `COCCc1ccccn1`, the “activity change, negative = inhibition” value is -0.404% [at 53 µM].
Turning to `NCc1ccccc1`, the “activity change, negative = inhibition” value is 0.855%.
The same measure, in the same setting: next, `CCCCCCCCCC#N`: 0.256%; `O=C(CCS)OCC(COC(=O)CCS)(COC(=O)CCS)COC(=O)CCS`: -11.4%.
Consider `O=[N+]([O-])c1ccc2[nH]ncc2c1`, for which the “activity change, negative = inhibition” value is -3.13%.
Same read-out and setting: the result for `CN1[C@@H]2CC[C@H]1CC(NC(=O)n1c(=O)[nH]c3ccccc31)C2` (stereo partly drawn) reads 2.23% [at 53 µM].
Turning to `O=C1OC(OC(=O)c2cccnc2Nc2cccc(C(F)(F)F)c2)c2ccccc21` (stereo not drawn), the “activity change, negative = inhibition” value is 0.27% [at 53 µM].
On to `OC[C@@H](O)[C@@H](O)CO`, for which the “activity change, negative = inhibition” value is 0.546%.
On the same count and under the same terms, next, `Cc1ccc(Nc2ccc(O)c3c2C(=O)c2ccccc2C3=O)cc1`: 0.273%; `c1ccc(-c2nn[nH]n2)cc1`: 0.645%; `Cc1ccc(N)nc1`: 0.409%.
As for `O=C(CCCCCCC(=O)Nc1ccccc1)NO`, the “activity change, negative = inhibition” value is 1.53% [at 53 µM].
